High-throughput results deposited in PubChem BioAssay by National Center for Advancing Translational Sciences (NCATS).
TDP1 inh – blocks human tyrosyl-DNA phosphodiesterase 1. Q9NUW8. recombinant TDP1, AlphaScreen DNA substrate cleavage. Potency, µM (series often up to 130 µM), for inactives: at the top dose activity change, negative = inhibition, hits mostly inhibitors. 350,000 tested, 0.28% active; further: on the % scale 0 is the no-effect control and ±100 the full control effect; nearly all actives have a fitted effect of over 40% in size
Target sequence (Q9NUW8 whole entry, looked up): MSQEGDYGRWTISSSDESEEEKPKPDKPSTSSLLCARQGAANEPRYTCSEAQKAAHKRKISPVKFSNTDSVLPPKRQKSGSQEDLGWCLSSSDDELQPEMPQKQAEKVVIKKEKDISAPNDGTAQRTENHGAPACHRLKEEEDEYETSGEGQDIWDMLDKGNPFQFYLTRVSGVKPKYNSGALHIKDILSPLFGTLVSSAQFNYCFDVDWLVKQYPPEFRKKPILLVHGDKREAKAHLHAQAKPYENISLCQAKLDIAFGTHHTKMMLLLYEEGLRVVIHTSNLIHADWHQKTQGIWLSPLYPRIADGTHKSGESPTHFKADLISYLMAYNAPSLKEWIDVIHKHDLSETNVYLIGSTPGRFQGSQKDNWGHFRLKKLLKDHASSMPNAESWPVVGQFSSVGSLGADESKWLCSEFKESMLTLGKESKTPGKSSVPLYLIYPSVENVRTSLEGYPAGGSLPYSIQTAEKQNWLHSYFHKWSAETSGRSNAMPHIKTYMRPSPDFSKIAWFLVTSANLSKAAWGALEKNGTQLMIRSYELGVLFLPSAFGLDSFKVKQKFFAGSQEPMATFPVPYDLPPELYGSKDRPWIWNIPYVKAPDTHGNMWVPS
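Signal: AlphaScreen proximity between streptavidin donor and anti-FITC acceptor beads on intact substrate. Reaction: Tdp1 1 nM, substrate 15 nM final, 5 min RT after 15 min compound preincubation.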
Pol kappa inh-1 – DNA polymerase kappa (human) inhibition. Q9UBT6. purified Pol kappa, fluorescent DNA synthesis assay, 10 min. Potency, µM (highest dose often 107 µM), for inactives: at the highest dose activity, negative = inhibition, actives largely listed as inhibitors. 400,000 tested, 0.53% active; further: on the % scale 0 is the no-effect control and ±100 the full control effect
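Pol kappa 10 nM + cpd, 15 min RT; start w/ substrate 50 nM final; fluorescence kinetic read, 0 and 10 min. Neg ctrl: buffer, no enzyme.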
Pol beta inh – inhibitors of human DNA polymerase beta; P06746; Pol beta primer extension/strand displacement, fluorescence kinetic; Potency, µM (series often up to 114 µM), without a hit: top-dose activity change, negative = inhibition, actives largely listed as inhibitors; 340,000 tested, 1.3% active; AID 485314; further: on the % scale 0 is the no-effect control and ±100 the full control effect
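Pol beta (10 nM) and compounds were preincubated 15 min at room temperature, then 50 nM substrate (final) started primer extension/strand displacement. Reads were taken at 0 and 10 min; concentration-response data were fitted to a four-parameter Hill equation.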
Pol iota inh – inhibitors of human DNA polymerase iota. Potency, µM (titrated, usually from 115 µM), for the others: at the highest dose activity, negative = inhibition, actives largely listed as inhibitors. Q9UNA4. 390,000 tested, 1% active. Pol iota fluorescent replication assay, 10 min. AID 588590
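Pol iota at 10 nM preincubated 15 min with compounds at room temperature; reaction started with fluorescent substrate, 50 nM final. Fluorescence read kinetically at 0 and 10 min; buffer-only wells as negative control.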
Pol eta inh-1 – blocks human DNA polymerase eta activity; recombinant Pol eta, fluorescent DNA replication assay; Potency, µM (highest dose often 114 µM), for the others: top-dose activity change, negative = inhibition, hits mostly inhibitors; Q9Y253; 390,000 tested, 1.2% active; further: on the % scale 0 is the no-effect control and ±100 the full control effect
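Pol eta at 10 nM preincubated with compounds 15 min at room temperature; reaction started with fluorescent substrate (50 nM final) and read kinetically at 0 and 10 min.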
Pol iota confirm – Human Pol iota inhibitor confirmatory assay. shares compounds with Pol kappa inh-1. Pol iota primer extension, TAMRA/BHQ fluorescence. Potency, µM, actives largely listed as inhibitors. 1,500 tested, 77% active
Pol kappa inh-2 – Pol kappa (human) inhibition, cherry-pick confirmation; shares compounds with Pol eta inh-1; purified Pol-kappa, fluorescent strand-displacement substrate; Potency, µM, actives largely listed as inhibitors; 920 tested, 76% active; AID 720501
Pol eta inh-2 – Pol eta (human) inhibition, cherry-pick confirmation | shares compounds with Pol eta inh-1 | Pol eta primer extension, TAMRA/BHQ fluorescence, 10 min | Potency, µM, actives largely listed as inhibitors | 2,600 tested, 64% active | AID 720502
The depositor's hits bear a star; ? = inconclusive; . = no result shown; [ ] = another dose, or the depositor's remark. In the library only some 2.4% were active in any assay of this set; here they are far more common. The call rests on the fitted dose curve; in most records, active means well fitted curve in the direction sought with a large enough effect; inconclusive means small, poorly fitted or top-dose-only effect, or another doubt; inactive means no such curve, though single readings can be large; an effect the other way counts as inactive or inconclusive. Potency means the concentration at half of the fitted maximal effect.

SMILES	TDP1 inh	Pol kappa inh-1	Pol beta inh	Pol iota inh	Pol eta inh-1	Pol eta inh-2	others
O=C1Nc2ccccc2C1=O	.	-2%	.	7%	0%	.
CCc1ccc2nc3nc(C)cc(C)c3c(N)c2c1	-3%	-10%	?	?	2%	.
O=C(Nc1sc2c(c1C(=O)O)CCCC2)C(=O)N1CCOCC1	2%	-17%	-12%	6%	-11%	.
O=C(O)c1ccc(CSc2nc3ccc(NC(=O)c4ccccc4C(=O)O)cc3s2)cc1	-2%	-12%	1%	?	25µM*	?	Pol iota confirm=?;Pol kappa inh-2=84*
N#Cc1nc(Nc2cccc([N+](=O)[O-])c2)nc(NC2CCCC2)n1	4%	.	.	.	.	.
Oc1ccc(/C=C/c2ccccc2)c2cccnc12	1%	.	.	.	.	.
CCOC(=O)c1sc2nc3c(SCC(=O)O)cc(C(=O)c4cc(F)ccc4O)cn3c(=O)c2c1C	35µM*	50µM*	10µM*	?	20µM*	27*	Pol iota confirm=19*
C=CCn1c(O)c(N=NC(=O)CNC(=O)/C=C/c2ccco2)c2ccccc21	?	?	14µM*	28µM*	50µM*	76*	Pol iota confirm=38*
O=C(C1CCN(S(=O)(=O)Cc2ccccc2)CC1)N1CCN(c2ccc(F)cc2)CC1	3%	3%	1%	18%	-4%	.
O=C(N/N=C/c1cccnc1)c1cc2ccccc2o1	5%	4%	21%	?	14%	.
COc1ccc(NC(=O)c2c(C)oc3ccc(O)c(CN4CCN(Cc5ccccc5)CC4)c23)cc1	-2%	11%	21%	-8%	-10%	.
N#Cc1c(SCC(=O)Nc2nc3ccc(Br)cc3s2)sc2c(O)cc(=O)[nH]c12	.	32µM*	35µM*	6.3µM*	11µM*	15*	Pol iota confirm=67*;Pol kappa inh-2=8.4*
O=[N+]([O-])c1cc(/C=N/n2c(-c3ccncc3)n[nH]c2=S)ccc1Cl	9%	?	2.5µM*	13µM*	50µM*	43*	Pol iota confirm=17*
O=c1[nH]c(=O)c2nc3c4ccccc4c4ccccc4c3nc2[nH]1	.	-25%	?	87%	28µM*	.	Pol iota confirm=19*;Pol kappa inh-2=9.5*
COc1ccc(NC(=O)CCc2c(C)nc3c(-c4ccc(F)cc4)c(C)nn3c2C)c(OC)c1	6%	-10%	4%	27%	-16%	.
N#C/C(=C(/O)c1ccco1)c1nc2ccccc2s1	2%	-20%	-14%	53%	15%	.
CC(C)[C@H](NC(=O)[C@@H]1CSSC[C@H](NC(=O)[C@H](CC(=O)O)NC(=O)[C@H](C)NC(=O)[C@@H](NC(=O)CNC(=O)[C@H](C)N)[C@@H](C)O)C(=O)N[C@@H](Cc2ccccc2)C(=O)N[C@@H](Cc2c[nH]c3ccccc23)C(=O)N[C@@H](CCCCN)C(=O)N[C@@H](Cc2ccc(O)cc2)C(=O)N1)C(=O)O	4%	16%[60.1 µM]	.	.	.	.
Cc1ccc(C(=O)CCC(=O)Nc2ccc(C)cn2)cc1	0%	-16%	.	17%	-16%	.
CC[C@H](C)[C@H](NC(=O)[C@H](C)NC(=O)[C@H](Cc1cnc[nH]1)NC(=O)[C@@H]1CCCN1C(=O)CNC(=O)[C@H](CC(C)C)NC(=O)[C@H](CC(C)C)NC(=O)[C@H](Cc1ccc(O)cc1)NC(=O)CNC(=O)[C@H](C)NC(=O)[C@H](CO)NC(=O)[C@H](CC(N)=O)NC(=O)[C@H](CC(C)C)NC(=O)[C@@H](NC(=O)[C@H](Cc1c[nH]c2ccccc12)NC(=O)CN)[C@@H](C)O)C(=O)N[C@@H](CC(=O)O)C(=O)N[C@@H](CC(N)=O)C(=O)N[C@@H](Cc1cnc[nH]1)C(=O)N[C@@H](CCCNC(=N)N)C(=O)N[C@@H](CO)C(=O)N[C@@H](Cc1ccccc1)C(=O)N[C@@H](CO)C(=O)N[C@@H](CC(=O)O)C(=O)N[C@@H](CCCCN)C(=O)N[C@@H](Cc1cnc[nH]1)C(=O)NCC(=O)N[C@@H](CC(C)C)C(=O)N[C@H](C(N)=O)[C@@H](C)O	15%	10%[60.1 µM]	.	.	.	.
O=C(CCCN1C(=O)/C(=C/c2ccccc2Cl)SC1=S)NCCCN1CCOCC1	10%	-3%	3%	?	-1%	.
O=C(O)Cc1ccc(S(=O)(=O)N2CCCC2)s1	10µM*	79µM*	.	?	7.1µM*	30*	Pol iota confirm=47*;Pol kappa inh-2=12*
CC(C)Cn1c(N)c(C(=O)COC(=O)C2Cc3ccccc3CN2S(C)(=O)=O)c(=O)n(C)c1=O (stereo not drawn)	28µM*	?	.	45µM*	22µM*	?	Pol kappa inh-2=?
CN(C)c1ccc(/C=C/c2cc(/C=C/c3ccc(N(C)C)cc3)c3ccccc3n2)cc1	.	-4%	.	?	.	.
O=C1C(=Cc2cccc(O)c2O)SC(=S)N1CCCN1CCOCC1	.	.	.	.	20µM*	?	Pol iota confirm=?
CN(CC(=O)Nc1c(Cl)cccc1Cl)C(=O)c1cccc(-n2cccc2)c1	.	79µM*	.	14µM*	20µM*	30*	Pol iota confirm=17*
SMILES	TDP1 inh	Pol kappa inh-1	Pol beta inh	Pol iota inh	Pol eta inh-1	Pol eta inh-2	others
CCn1c(SCC(=O)OC)nc2sc3c(c2c1=O)CCC3	.	89µM*	13µM*	18µM*	?	67*	Pol iota confirm=60*
CSC1SCC2C(=O)N(C)C(C(C)C)C(=O)OCC(NC(=O)c3cnc4ccccc4n3)C(=O)NC(C)C(=O)N(C)C1C(=O)N(C)C(C(C)C)C(=O)OCC(NC(=O)c1cnc3ccccc3n1)C(=O)NC(C)C(=O)N2C (stereo not drawn)	.	-100%	.	0.32µM*	-99%	1.5*	Pol iota confirm=1.5*;Pol kappa inh-2=0.75*
N#Cc1c(SCC(=O)Nc2nccs2)sc2c(O)cc(=O)[nH]c12	.	45µM*	8.9µM*	13µM*	14µM*	30*	Pol iota confirm=47*;Pol kappa inh-2=17*
Cc1cc(-c2n[nH]c(=S)n2/N=C/C=C/c2ccco2)n[nH]1	-13%	89µM*	40µM*	18µM*	45µM*	?
CC[C@H](C)[C@@H]1NC(=O)[C@H](Cc2ccc(O)cc2)NC(=O)[C@@H](N)CSSC[C@@H](C(=O)N2CCC[C@H]2C(=O)N[C@@H](CC(C)C)C(=O)NCC(N)=O)NC(=O)[C@H](CC(N)=O)NC(=O)[C@H](CCC(N)=O)NC1=O	6%	-10%[12 µM]	.	.	.	.
O=C(O)c1ccc2c(c1)C(=O)/C(=C\c1ccco1)C2=O	7.1µM*	8.9µM*	2.2µM*	6.3µM*	3.5µM*	8.5*	Pol iota confirm=30*;Pol kappa inh-2=2.7*
c1cnc(N2CCN(c3ncc4c(n3)CCNC4)CC2)nc1	-3%	-30%	45µM*	?	18µM*	24*	Pol iota confirm=17*;Pol kappa inh-2=3*
Cc1ccc(-c2csc(NC(=O)CSc3nc4ccccc4[nH]3)n2)cc1	4%	-16%	5%	-11%	-15%	.
O=S1(=O)CCO[C@H]2CCCC[C@@H]2N1Cc1ccccc1Br	.	-9%	.	9%	.	.
CCCCC(OC(=O)CNC(=O)c1ccccc1)C(=O)Nc1cc(C(F)(F)F)ccc1Cl (stereo not drawn)	1%	.	.	.	.	.
Cc1ccc(NC(=O)Cn2c(=O)c3cccn3c3ccccc32)c(C)c1	-1%	-5%	13%	29%	0%	.
COc1cc2c(-c3ccc(O)cc3)nc3c(c(C)nn3-c3ccccc3)c2cc1OC	?	-11%	?	?	?	67*	Pol iota confirm=24*
Oc1cccc(/C=N/NC(=S)Nc2cccnc2)c1O	0%	?	16µM*	7.9µM*	20µM*	85*	Pol iota confirm=38*
COC(=O)c1ccc(CSc2ccc3nnc(-c4ccc(F)cc4)n3n2)o1	1%	-3%	0%	-4%	-3%	.
Cc1cc(C)c(NC(=O)Cn2c(=O)n(CCC(=O)NCc3ccccc3Cl)c(=O)c3sccc32)c(C)c1	2%	13%	5%	-4%	.	.
O=C(Nc1ccc(S(=O)(=O)Nc2ncccn2)cc1)c1ccc(N2CCCC2=O)cc1	.	-45%	?	?	45µM*	?	Pol iota confirm=?
